Test results: PubChem BioAssay (NCI)
This is part of a sample that, as a whole, favours compounds with a hit. Of some 83,000 tested, about 20% had one in any assay.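 In brief: 96-well plates, 48 h treatment, single concentration, percent growth endpoint.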 Activity calls are given as the source filed them. The calls were made as follows: active = growth percent below 10; inactive = the rest.

The compounds below were run on HL-60(TB) leukemia (assay: NCI-60 one-dose screen, 48 h (100 = growth as untreated, 0 = no growth, -100 = all killed)). Conditions: 10 µM unless noted.

Row | Structure (SMILES) | growth
1 | COc1ccc2c(c1)C(=O)c1c-2c(OCCCN(C)C)nc2cc(Br)ccc12 | 98.4% (inactive)
2 | COc1ccc(-c2nc3c(N)c(CO)cnc3s2)cc1 | 80.5% (inactive)
3 | CC1=NN(c2nc(-c3ccc(Cl)cc3)c(C#N)c(N3CCOCC3)n2)C(=O)C1 | 81.8% (inactive)
4 | Cc1nn(-c2ccc(F)cc2)c2ncnc(Oc3ccc(NC(=O)Nc4ccc(Cl)c(C(F)(F)F)c4)cc3)c12 | 99% (inactive)
5 | CC(=O)OC(c1ccccc1)C1CCOC1=O (stereo not given) | 113% (inactive)
6 | O=C(Nc1ccc(CN2CCOCC2)c(C(F)(F)F)c1)c1nc2ccc3[nH]ncc3c2c2c1CCCC2 | 98.1% (inactive)
7 | O=C1NC(=S)NC(=O)C1=Cc1cn(Cc2ccccn2)c2ccccc12 | 32.5% (inactive)
8 | O=C1CN(CCN2CC(=O)NC(=O)C2)CC(=O)N1 | 88% (inactive)
9 | CCOC(=O)CCN(CCC(=O)OCC)c1ccccc1 | 104% (inactive)
10 | CC1SC(c2ccc(OCc3ccccc3)cc2)N(NC(=O)C(O)(c2ccccc2)c2ccccc2)C1=O (stereo not given) | 14.5% (inactive)
11 | Oc1ccc(Nc2nccc(-c3ccc4ccccc4c3)n2)cc1 | 7.93% (active)
12 | CCOC(=O)c1cc2c(n1Cc1cc(OC)c(OC)c(OC)c1)-c1nc(N)sc1CCC2 | 13.2% (inactive)
13 | Cn1/c(=N\N=C\c2ccccc2OCCO)sc2ccccc21 | 92.5% (inactive)
14 | C=C1C(=O)O[C@H]2[C@H]1CC/C(COC(=O)NCc1ccc(Cn3c(=O)sn(CCCCl)c3=O)cc1)=C\CC[C@@]1(C)O[C@@H]21 | -50.6% (active)
15 | Cn1ncc(Cl)c1-c1cc(C(=O)N[C@H](CN)Cc2ccc(F)c(F)c2)oc1Cl | -35.6% (active)
16 | C[C@H](NC(=O)[C@@H]1CSSC[C@@H](NC(=O)c2nc3ccccc3cc2O)C(=O)NCC(=O)N1C)c1ccccc1 | -27.6% (active)
17 | COC1(CC[C@@H](C)COC2OC(CO)C(O)C(O)C2O)O[C@H]2C[C@H]3[C@@H]4CC=C5C[C@@H](OC6OC(CO)C(OC7OC(C)C(O)C(O)C7O)C(O)C6OC6OC(C)C(O)C(O)C6O)CC[C@]5(C)[C@H]4CC[C@]3(C)[C@H]2[C@@H]1C (stereo not given in full) | 27.1% (inactive)
18 | Oc1ccc(Cl)cc1CNc1nc2ccccc2[nH]1 | -56.6% (active)
19 | CC(C)(C)c1cc(O)c(C(C)(C)C)cc1O | 35.1% (inactive)
20 | C=C1c2c(C)nn(-c3ccc(NC(C)=O)cc3)c2N(C)C23CC1C1(C)c4c(C)nn(-c5ccc(NC(C)=O)cc5)c4N(C)C(C)(CC12)C3 (stereo not given) | -20.6% (active)

Row | Structure (SMILES) | growth
21 | C#CC#CC#CC#CC#CC#CC#CC#CC[C@@H]1OC[C@H](COC(=O)O[C@@H](C(=O)O[C@H]2C[C@@]3(O)[C@@H](OC(=O)c4ccccc4)[C@@H]4[C@]5(OC(C)=O)CO[C@@H]5C[C@H](O)[C@@]4(C)C(=O)[C@H](OC(C)=O)C(=C2C)C3(C)C)[C@@H](NC(=O)c2ccccc2)c2ccccc2)O1 | 6.04% (active)
22 | COc1ccc(/C=C/C(=O)/C=C(/C=C/c2ccc(OC)c(OC)c2OC)OB(F)F)c(OC)c1OC | 8.53% (active)
23 | COc1cc2c(=O)n(CCCn3ccnc3)c3c4cc5c(cc4ccc3c2cc1OC)OCO5 | -15.2% (active)
24 | CC1NC(=O)NC1CCCCCC(=O)O (stereo not given) | 107% (inactive)
25 | CCCC(=O)OCC1OC(n2cnc3c(=S)nc(N)[nH]c32)C(OC(=O)CCC)C1OC(=O)CCC (stereo not given) | 13.2% (inactive)
26 | Cc1cc(C)c(NC(=O)c2sc3nc4c(cc3c2N)CCCCCC4)c(C)c1 | -20.2% (active)
27 | COc1ccc2nc3c(cc2c1)C(=O)CC(C(F)(F)F)C3 (stereo not given) | -15.1% (active)
28 | Fc1cc(-c2nnc3sc(-c4ccc(Cl)cc4)nn23)c(Cl)cc1Cl | 26.9% (inactive)
29 | O=C1CNc2cc(Cl)ccc2N1 | 99.7% (inactive)
30 | O=c1c(-c2nc3ccccc3[nH]2)cc2ccccc2n1Cc1cn(Cc2ccc(N3CCOCC3)cc2)nn1 | 104% (inactive)
31 | Nc1nc2ccc3[nH]ncc3c2c2c1CCCC2 | -23.4% (active)
32 | CCCCCOc1ccc(/C=N/Nc2cc(C)nc3ccc(Cl)cc23)cc1 | 0.0681% (active)
33 | CCN1CCN(Cc2ccc(-c3cc4c(N[C@H](C)c5ccccc5)ncnc4[nH]3)cc2)CC1 | 14.5% (inactive)
34 | COc1ccc(CNc2nccnn2)cc1 | 69.9% (inactive)
35 | COc1ccc2[nH]cc(C3(c4c[nH]c5ccc(OC)cc45)C(=O)Nc4ccc(Cl)cc43)c2c1 | 10.9% (inactive)
36 | Cc1cc(C(C)(C)CC(C)(C)C)ccc1OCCOCC[N+](C)(C)Cc1ccccc1 | -67.1% (active)
37 | COc1cc(/C=C/C(=O)Nc2cccnc2Nc2ccc(F)cc2)cc(OC)c1OC | 107% (inactive)
38 | COC12CC(=O)C(C(C)=O)=C(O)C1(C)c1c(O)c(C)c(O)c(C(C)=O)c1O2 (stereo not given) | 61.7% (inactive)
39 | Cc1cc2nc3cc(C)c(N)cc3[n+](-c3ccccc3)c2cc1N | 63.3% (inactive)
40 | O=C(O)C[C@H](O)C[C@H](O)/C=C/c1c(C2CC2)nc2ccccc2c1-c1ccc(F)cc1 | 66.2% (inactive)
